High-throughput results from PubChem BioAssay.
Shown are actives, neighbours in structure and some others; about 4.9% of the full set was active somewhere.
MPTP block: inhibitors of mitochondrial permeability transition pore; isolated mouse mitochondria, Ca2+ swelling absorbance, 30 min; inhibition, % at 10 µM; AID 602449; actives 1.4% (n = 360,000);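 active = inhibition of 50% or more, scaled per plate between neutral and stimulator controls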;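 note: 0% = DMSO wells given calcium and 100% = 1 mM EGTA wells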
Platelet DG rel: platelet dense granule release activity; human platelet-rich plasma, SFLLRN dense granule ATP release, luminescence; inhibition, %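 (compounds screened at 7.5 µM in platelet-rich plasma)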; actives 0.22% (n = 300,000); AID 1663;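 active = mean replicate score, as percent of positive control, at or above 50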
HSP90 inh: HSP90 refolding inhibition in rabbit reticulocyte lysate. luciferase refolding luminescence, 3 h. inhibition, % at 5.6 µM. actives 0.91% (n = 290,000);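 active = inhibition above the screen-wide mean plus 3 SD, computed separately per campaign, cut at about 16% in these data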;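 note: 0% = DMSO wells and 100% = 60 µM geldanamycin wells; inhibitors lower the luminescence because luciferase stays unfolded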
HSF1 activator: increases HSF-1 driven luciferase reporter signal; NIH3T3-HGL HSF-1 luciferase reporter, MG132, 8 h; 100% = twice DMSO control signal; activation, % at 9 µM; actives 1.7% (n = 300,000);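 active = mean replicate activation of at least 50% with a set share of replicates each reaching 50%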;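 note: 0% = median of the neutral control wells and 100% = twice that signal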
HSF1 inhib: HSF1 inhibition; NIH3T3-HGL HSE-luciferase, MG132-induced, luminescence 8 h; hits give low values; activity change, negative = inhibition, % at 7.5 µM (by protocol); actives 0.77% (n = 300,000); AID 2098;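 active = more than half of replicate wells show activity change below -50%, luminescence cut by over half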;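 note: luciferase reports HSF-1 transcriptional activity via heat shock element; 0% = median of DMSO wells and -100% = zero luminescence signal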
dFosB activator: activators of mouse delta FosB homodimer. P13346. purified delta FosB, TAMRA-CDK5 oligo fluorescence polarization; percent of positive-control signal above neutral wells. activation, % at 25 µM. actives 0.99% (n = 340,000). AID 493131;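 active = mean activation above about 17%, with every replicate also reaching it, limit read from the data, passing the limit was not always enough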
Target sequence (P13346 whole entry, looked up): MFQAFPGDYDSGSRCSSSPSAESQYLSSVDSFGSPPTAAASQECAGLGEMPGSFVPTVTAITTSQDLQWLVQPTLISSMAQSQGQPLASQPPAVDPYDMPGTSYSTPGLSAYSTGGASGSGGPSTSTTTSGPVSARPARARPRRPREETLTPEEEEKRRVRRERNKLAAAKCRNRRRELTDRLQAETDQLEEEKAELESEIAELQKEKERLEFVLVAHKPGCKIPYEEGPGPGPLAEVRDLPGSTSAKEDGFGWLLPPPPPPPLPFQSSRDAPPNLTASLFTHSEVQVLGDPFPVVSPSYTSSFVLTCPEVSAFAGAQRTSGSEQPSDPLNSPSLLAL
MPTP counter: membrane potential counter-screen of mitochondrial pore inhibitors; shares compounds with MPTP block; inhibition, % at 10 µM; actives 78% (n = 5,000); AID 624504; isolated mitochondria, Rhodamine 123 fluorescence; in the data active = inhibition above about 22%;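 note: 0% = DMSO vehicle and 100% = positive control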
MPTP abs DR: MPTP inhibition, dose response swelling confirmation; actives 58% (n = 780); IC50, µM; isolated mitochondria swelling, absorbance; shares compounds with MPTP block; in the data active = IC50 below about 20 µM
MPTP cs DR: counter-screen for mitochondrial permeability transition pore inhibitors, dose response; shares compounds with MPTP block; isolated mitochondria counterscreen, fluorescence read-out; IC50, µM; actives 49% (n = 780); AID 651564; in the data active = IC50 below about 80 µM
Starred values were filed as active, the others as inactive; i = inactive; ? = inconclusive; . = no result given.

SMILES | MPTP block | Platelet DG rel | HSP90 inh | HSF1 activator | HSF1 inhib | dFosB activator | MPTP counter | others
COc1ccc(OC)c(NC(=S)Nc2ccccc2)c1 | 0.5 | -3.7 | -5.6 | 4.7 | -5.3 | -7.9 | .
COc1ccc(NC(=S)Nc2ccc(C)c(Cl)c2)cc1OC | 52.5* | -4.9 | -3.8 | -52.1 | -44.1 | -4.2 | 100.0*
Fc1ccc(NC(=S)Nc2ccccc2N2CCOCC2)cc1Cl | 100.2* | 10.5 | 1.3 | 22.8 | 4.9 | 6.5 | 97.7*
Cc1c(Cl)cccc1NC(=S)NCC1COc2ccccc2O1 (stereo unspecified) | 63.1* | -4.7 | 1.1 | 0.2 | -17.0 | -13.9 | 92.9*
COc1ncc(-c2ccc(N3C(c4ccsc4)=Cc4ccc(F)cc4C3CC(C)=O)cc2)cn1 (stereo unspecified) | 2.0 | . | . | . | . | . | .
CCN(CC)CCC=C(c1cccs1)c1cccs1 | -0.7 | . | . | . | . | -9.2 | .
O=C(NNC(=S)Nc1cccc2ccccc12)c1cccc(Br)c1 | 68.3* | 6.5 | 0.4 | 34.6 | 16.9 | -2.9 | 86.9*
COc1cc(NC(=O)Cn2cnc(S(=O)(=O)N3CCc4ccccc43)c2)cc(OC)c1OC | -1.3 | -103.2 | -0.1 | -0.5 | 0.8 | -8.0 | .
O=C(/C=C/c1cn(CC(O)CN2CCCCC2)c2ccccc12)c1ccccc1 (stereo unspecified) | -2.1 | -0.2 | 1.0 | 14.5 | 12.8 | ? | .
Cc1cccc2sc(NNC(=O)c3cc(-c4cccs4)nc4ccccc34)nc12 | 68.0* | 4.0 | -3.4 | 4.8 | -1.1 | -9.0 | 86.9*
O=C(NCc1ccccn1)Nc1cc(Cl)cc(Cl)c1 | 83.4* | -5.5 | 5.6 | -4.8 | 10.8 | 1.9 | 100.4*
O=C(Nc1cccc(Cl)c1)N1CCSc2cc(Cl)ccc21 | 75.7* | -5.4 | -2.2 | 10.4 | -6.6 | -5.9 | 87.6*
CCOc1ccc(CSCCNC(=S)Nc2ccccc2)cc1 | 45.8 | -2.4 | 3.7 | -8.4 | -6.8 | -5.0 | .
O=C(/C(=C/c1ccc(Cl)cc1)c1nc2ccccc2[nH]1)c1ccccc1 | 91.2* | 0.2 | 3.7 | 184.1* | 122.6 | -2.4 | 87.3*
CC(=O)c1c(C)[nH]c(C(=O)OCC(=O)c2ccc(C)s2)c1C | -0.3 | . | . | . | . | -13.5 | .
Clc1cccc(/C(Cc2nc3ccccc3[nH]2)=N\Nc2ccccc2)c1 | 97.1* | -0.3 | 4.9 | 10.1 | 5.9 | 0.4 | 62.2*
COC(=O)C1CCc2c(ccc3c2CCCC3)C1=O (stereo unspecified) | 0.3 | . | . | . | . | -3.2 | .
CC(=O)Nc1nc(-c2ccc(Cl)cc2)ns1 | 87.8* | 14.1 | -8.6 | 26.2 | 9.9 | -0.6 | 60.4*
COC(=O)C1=C(C)N(Cc2ccccc2)C(=NCc2cccc(C(F)(F)F)c2)N[C@H]1c1cccc(F)c1 | 80.1* | 3.9 | 6.7 | 22.2 | 10.9 | -0.5 | -5.4
c1ccc(-c2nc3nc4ccccc4nc3n2Cc2ccco2)cc1 | -3.7 | 3.7 | 2.5 | -2.7 | 7.7 | 4.4 | .
CC(C)c1ccc(C2NC(=S)NC3=C2C(=O)CC(C)(C)C3)cc1 (stereo unspecified) | 1.6 | -11.1 | 2.0 | 33.2 | 4.0 | -9.0 | .
Cc1cc([N+](=O)[O-])nn1CCCC(=O)N1CCN(c2ccccc2)CC1 | 1.2 | -3.9 | 4.7 | -3.4 | 4.8 | -2.7 | .
CC(C)(C)OC(=O)N1CCCC(C(=O)Nc2ccc(C(=O)N3CCOCC3)cc2)C1 (stereo unspecified) | -1.4 | . | . | . | . | 1.5 | .
Cc1cccc(CN2CCC(C(=O)Nc3ccc(-n4nc(C)cc4C)cc3)CC2)n1 | -1.1 | -0.8 | 0.4 | 2.2 | 6.0 | -3.1 | .
COc1ccc(C(=O)c2c3ccc(C(F)(F)F)cc3[n+]([O-])n2CCCN)cc1 | 11.6 | -2.6 | . | -24.7 | -4.1 | 3.4 | .
SMILES | MPTP block | Platelet DG rel | HSP90 inh | HSF1 activator | HSF1 inhib | dFosB activator | MPTP counter | others
CC(=O)c1cccc(NC(=O)Nc2ccc3c(c2)N(C)C(=O)CS3)c1 | 90.3* | -13.0 | -8.4 | -12.7 | -8.2 | 0.5 | 76.4*
CN1CCCC1CCOC(C)(c1ccccc1)c1ccc(Cl)cc1 (stereo unspecified) | 80.7* | . | . | . | . | 0.3 | -11.4 | MPTP abs DR=6.08*;MPTP cs DR=>80
COc1ccc(C(CNC(=O)c2oc3ccc(Br)cc3c2C)N2CCCCC2)cc1 (stereo unspecified) | 85.5* | -0.7 | -1.5 | 9.3 | 6.2 | 4.6 | -10.6 | MPTP abs DR=16.5*;MPTP cs DR=>80
Cc1nc(N)[nH]c(=O)c1CCCNS(=O)(=O)c1ccc([N+](=O)[O-])cc1 | -0.5 | . | . | . | . | -3.7 | .
COc1ccc(S(=O)(=O)N2CCN(C(=O)Nc3ccccc3OC)CC2)cc1 | -0.2 | -14.6 | -1.4 | 8.8 | 1.4 | -5.5 | .
COc1ccc(-n2ncc3c2CC(C)(C)CC3NC(=O)c2ccnn2C)cc1 (stereo unspecified) | -2.1 | 0.9 | -0.8 | -8.6 | 1.9 | -5.2 | .
C=CCc1cccc(/C=C/c2cc(=O)c3ccccc3[nH]2)c1O | 59.8* | 23.1 | -0.7 | 54.6* | 25.4 | -8.9 | 50.2*
COC(=O)c1cc(NC(=O)Nc2cccc(Cl)c2)ccc1Cl | 89.8* | 1.5 | 2.0 | 23.0 | 15.2 | -0.8 | 73.2*
c1ccc(-c2nc3ccccc3o2)nc1 | -1.6 | 2.6 | -2.1 | 23.0 | 13.4 | -3.0 | .
Cc1ccc(NC(=S)Nc2ccc(OC(F)F)c(Cl)c2)cc1Cl | 94.7* | 15.7 | 0.0 | -9.5 | -0.6 | -4.2 | 91.7*
CN(C)C(CNc1ccc(C(F)(F)F)cc1[N+](=O)[O-])c1ccccc1 (stereo unspecified) | 61.5* | -7.2 | 4.7 | 16.3 | -0.3 | -10.0 | 1.4 | MPTP abs DR=>100;MPTP cs DR=>80
COC(=O)/C=C1\SC(=Nc2ccc(Cl)c(Cl)c2)NC1=O | 95.0* | 0.3 | 0.4 | 9.6 | 4.3 | -11.6 | 51.9*
O=C(COc1ccc2ccccc2c1)Nc1ccncc1 | 97.9* | -3.1 | 0.5 | 21.9 | 8.8 | -1.5 | 99.8*
CC1Cc2ccccc2N1C(=O)CSc1nc2cc3c(cc2cc1C#N)OCO3 (stereo unspecified) | 0.0 | . | -0.8 | . | . | 5.5 | .
CCCCCCCCCCS(=O)(=O)N/N=C/c1ccc([N+](=O)[O-])cc1 | 85.3* | -2.2 | 6.8 | 39.1 | 13.3 | -13.9 | 62.2*
